Inconclusive results are not listed. Entries that show only a call come without a potency. A number with no mark means an inactive call. Active and inactive are the calls of the source. Calls follow the shape of the dose curve; as a rule, active = well fitted inhibition curve with a large enough effect; inconclusive = small, poorly fitted or top-dose-only effect; inactive = flat fitted curve, though single readings scatter. Where a SMILES comes first, the peptide text is derived from it.

The experiment is described as follows: Primary qHTS for inhibitors of nuclear receptor binding SET domain protein 2 (NSD2) in an isogenic RCH-ACV NSD2 p.E1099K mutant (9B) (AID 1645876). Also: nearly all actives have a fitted effect of over 70% in size. Conditions: RCH-ACV (leukaemia line) NSD2 E1099K (9B) viability, CellTiter-Glo, 72 h; series mostly up to 44.9 µM.
Regarding `CC(C)=CCC/C(C)=C/CO[C@@H]1O[C@H](CO[C@@H]2OC[C@](O)(CO)[C@H]2O)[C@@H](O)[C@H](O)[C@H]1O`, the Potency result was “inactive”.
For `CC1OC(OC2C(OC3C(O[C@H]4CC[C@@]5(C)C(CC[C@]6(C)C5CC=C5C7CC(C)(C)CC(O)[C@]7(C)CC[C@]56C)C4(C)C)OC(C(=O)O)C(O)C3O)OCC(O)C2O)C(O)C(O)C1O` (some centres undefined), the outcome is “inactive [at 9.23 µM]”.
With `CC(=C\C(C)O)/C=C(\C)C(=O)CC1CC(CC(N)=O)CC(=O)O1` (centres undefined), the Potency entry is “inactive”.
The same measure, in the same setting: as for `CC(=O)c1ccc(O[C@@H]2O[C@H](CO[C@@H]3OC[C@@H](O)[C@H](O)[C@H]3O)[C@@H](O)[C@H](O)[C@H]2O)cc1`, the entry is “inactive”; as for `CCC1=C(C)C(=O)C(C)CC12C(=O)CCC2C(=O)O` (centres undefined), “inactive”.
For the molecule `CC1OC(O[C@@H]2[C@@H](O)[C@H](OC(=O)[C@]34CCC(C)(C)C[C@H]3C3=CCC5[C@@]6(C)CC[C@H](O[C@@H]7O[C@H](C(=O)O)[C@@H](O)[C@H](O[C@@H]8OC[C@@H](O)[C@H](O)[C@H]8O)[C@H]7O[C@@H]7O[C@H](CO)[C@H](O)[C@H](O)[C@H]7O)[C@@](C)(C=O)C6CC[C@@]5(C)[C@]3(C)C[C@H]4O)O[C@H](C)[C@@H]2OC2OC(C)C(OC3OCC(O)C(O)C3O)C(O)C2O)C(O)C(O)C1O` (some centres undefined), the activity change, negative = viability loss is -4.28% [at 9.23 µM].
`CCOC(=O)C(CCc1ccccc1)NC(C)C(=O)N1Cc2ccccc2CC1C(=O)O` (centres undefined): the Potency result is “inactive”.
Consider `CC(=O)O[C@@H]1[C@H](O[C@@H]2O[C@H](CO)[C@@H](O)[C@H](O)[C@H]2O)[C@@H](O[C@@H]2O[C@@H](C)[C@H](O)[C@@H](O[C@@H]3O[C@H](CO)[C@@H](O)[C@H](O)[C@H]3O)[C@H]2O)[C@H](OC(=O)[C@]23CCC(C)(C)C[C@H]2C2=CCC4[C@@]5(C)C[C@H](O)[C@H](O[C@@H]6O[C@H](C(=O)O)[C@@H](O)[C@H](O)[C@H]6O)[C@@](C)(C(=O)O)C5CC[C@@]4(C)[C@]2(C)CC3)O[C@@H]1C` (some centres undefined), for which the activity change, negative = viability loss was -4.25% [at 9.23 µM].
Consider `NC(=O)NCCCC(NC(=O)Cc1ccccc1)C(=O)O` (centres undefined), for which the Potency entry was “inactive”.
The same measure, in the same setting: as for `C=C(C(=O)O)C1CC(OC(=O)CC(C)CC)C2(C)CCCC(=C)C2C1` (centres undefined), the entry is “inactive”.
Same read-out and setting: next, `COc1ccc(C(=O)OC2C3C=COC(OC4OC(CO)C(O)C(O)C4O)C3C3(CO)OC23)cc1OC` (centres undefined): “inactive”.
In the case of `CC(=O)O[C@@H](C[C@@H]1C=C(C)C(=O)O1)[C@H](C)[C@H]1CCC2[C@@]3(C)CC[C@H](O[C@@H]4O[C@H](CO)[C@@H](O)[C@H](O)[C@H]4O[C@@H]4O[C@@H](C)[C@H](O)[C@@H](O)[C@H]4O)C(C)(C)C3CC[C@@]2(C)[C@@]12COC(=O)C2` (some centres undefined), the activity change, negative = viability loss was -3.49% [at 9.23 µM].
Take `O=S(=O)(O)c1ccc(Nc2ncnc3c2ncn3[C@@H]2O[C@H](CO)[C@@H](O)[C@H]2O)cc1`: the Potency entry was “inactive”.
Consider `C=C(CCO)C(=O)OCC1OCC(OC(=O)C(=C)CCO[C@@H]2O[C@H](COC(=O)C(=C)CCO[C@@H]3O[C@H](CO)[C@@H](O)[C@H](O)[C@H]3O)[C@@H](O)[C@H](O)[C@H]2O)C(O)C1O` (some centres undefined), for which the Potency entry was “inactive”.
On the same count and under the same terms, as for `COc1cc(O)cc2c1C(=O)OC(C)C2` (centres undefined), the entry is “inactive”; as for `CN1CCN(C(=O)c2cc3cc(Cl)ccc3[nH]2)CC1`, “inactive”.
Same read-out and setting: as for `CC1=CC[C@@]2(C)CC[C@@](O)(C(C)C)[C@@H]2[C@@H](O)C1`, the entry is “inactive”.
On to `CC(C)=CC[C@H]1O[C@]2(O)C([C@H]3CCC4[C@@]5(C)CC[C@H](O[C@@H]6O[C@H](CO)[C@H](O)[C@H](O[C@@H]7O[C@H](CO)[C@@H](O)[C@H](O)[C@H]7O)[C@H]6O[C@@H]6O[C@@H](C)[C@H](O)[C@@H](O)[C@H]6O)C(C)(C)C5CC[C@@]4(C)[C@]3(C)[C@H]2O)[C@@]1(C)O` (some centres undefined), for which the activity change, negative = viability loss was -8.31% [at 9.23 µM].
Take `COc1c2c(c(C)c3c1C(=O)OC3)OC1(C)CC(O)C34OC(OC)(CCC3(C)C1C2)OC4(C)CO` (centres undefined): the Potency result is “inactive”.
On the same count and under the same terms, as for `O=C(OC[C@H]1O[C@@H](Oc2ccccc2COC(=O)C2(O)C=CCCC2O)[C@H](O)[C@@H](O)[C@@H]1O)c1ccccc1` (some centres undefined), the entry is “inactive”.
On the same count and under the same terms, next, `CC(C)CC(=O)NCCn1cc(C(=O)O)c(=O)cc1C(O)c1ccccc1` (centres undefined): “inactive”.
Still for that read-out and setting: next, `C=C1[C@H]2CCC3[C@]4(C)CCC[C@@](C)(C(=O)O)C4CC[C@]3(C2)[C@H]1OC(C)=O` (some centres undefined): “inactive”.
With `CC1(C)CCC2(C(=O)O)CCC3(C)C(=CCC4C5(C)CCC(O)C(C)(CO)C5C(O)CC43C)C2C1` (centres undefined), the Potency result is “inactive”.
For `C=C[C@H]1[C@H](O[C@@H]2O[C@H](CO)[C@@H](O)[C@H](O)[C@H]2O)OC=C2C(=O)N3Cc4c([nH]c5ccccc5c4=O)[C@@H]3C[C@H]21`, the Potency result is “inactive”.
Same read-out and setting: as for `CCC/C=C/C=C/C1CC(O)C(O)C(=O)C1CO` (centres undefined), the entry is “inactive”; as for `O=C(Cc1ccccc1)OC[C@H]1O[C@H](O[C@H]2O[C@H](CO)[C@@H](O)[C@H](O)[C@H]2O)[C@H](O)[C@@H](O)[C@@H]1O`, “inactive”.
As to `NC(=O)C(O[C@@H]1O[C@H](CO[C@@H]2O[C@H](CO)[C@@H](O)[C@H](O)[C@H]2O)[C@@H](O)[C@H](O)[C@H]1O)c1ccccc1` (some centres undefined), the Potency entry was “inactive”.
On the same count and under the same terms, next, `C[C@H](/C=C/[C@@]1(O)[C@H](C)CC(=O)CC1(C)C)O[C@@H]1O[C@H](CO[C@@H]2OC[C@@H](O)[C@H](O)[C@H]2O)[C@@H](O)[C@H](O)[C@H]1O`: “inactive”; `CC(C)C1NC(=O)CNC(=O)C2CCCN2C(=O)C(Cc2c[nH]c3ccccc23)NC(=O)CNC(=O)C(Cc2ccc(O)cc2)NC(=O)CNC1=O` (centres undefined) (cyclo(GVGYGWP); configuration not given here): “inactive”.

The values are drawn from PubChem BioAssay (NCATS).
